Reference: PubChem BioAssay (NCI)
The panel holds about 83,000 compounds, 20% with a hit somewhere; the sample as a whole holds those more often.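 Growth was measured after 48 h exposure to one concentration of compound in 96-well plates. Values under 10 count as active.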 Calls of active or inactive are those of the source.

Legend:
Assay in all cases: NCI-60 one-dose screen, 48 h (100 = growth as untreated, 0 = no growth, -100 = all killed)
Settings in all cases: 10 µM unless noted
T-47D breast = tested on: T-47D breast
BT-549 breast = tested on: BT-549 breast
MDA-MB-435 melanoma = tested on: MDA-MB-435 melanoma
SW-620 colon = tested on: SW-620 colon
MCF7 breast = tested on: MCF7 breast
HCT-116 colon = tested on: HCT-116 colon
HCC-2998 colon = tested on: HCC-2998 colon
KM12 colon = tested on: KM12 colon

Measured: growth

Cn1c2ccccc2c2c3c(c4c5ccccc5[nH]c4c21)C(=O)N(N)C3=O
inactive: T-47D breast 30.9% | BT-549 breast 46.6% | MDA-MB-435 melanoma 57.9% | SW-620 colon 44.7% | MCF7 breast 23.9% | HCT-116 colon 40.7% | HCC-2998 colon 74.4% | KM12 colon 62.8%

N#Cc1c(N)nc(N)nc1Nc1ccc(Br)cc1
inactive: T-47D breast 71.4% | BT-549 breast 86.2% | MDA-MB-435 melanoma 104% | SW-620 colon 105% | MCF7 breast 61.6% | HCT-116 colon 137% | HCC-2998 colon 110% | KM12 colon 93.9%

COc1ccc2nc3cc(Cl)ccc3c(N3CCN(c4ccnc(N5CCN(C)CC5)n4)CC3)c2c1
active: T-47D breast -26.1% | SW-620 colon -55.1% | MCF7 breast -55.8% | HCT-116 colon -62.4% | HCC-2998 colon 8.43%
inactive: BT-549 breast 55.5% | MDA-MB-435 melanoma 66.5% | KM12 colon 36%

COc1cccc(/C=C2/C(=O)N(Cc3ccco3)SC2=S)c1OC
inactive: T-47D breast 81.2% | BT-549 breast 89.7% | MDA-MB-435 melanoma 84.6% | SW-620 colon 98.4% | MCF7 breast 47.3% | HCT-116 colon 86.4% | HCC-2998 colon 108% | KM12 colon 92.2%

CN1CCN(Cc2ccc(NC(=O)c3[nH]ncc3Nc3ccnc4ccsc34)cc2)CC1
inactive: T-47D breast 65.8% | BT-549 breast 63.1% | MDA-MB-435 melanoma 61.7% | SW-620 colon 20.6% | MCF7 breast 12.9% | HCT-116 colon 10.1% | HCC-2998 colon 33% | KM12 colon 12.3%

CNc1cc2nc3cc(NC)c(C)cc3cc2cc1C
active: T-47D breast 7.86% | SW-620 colon 8.75% | MCF7 breast 3.03% | HCT-116 colon 5.54% | KM12 colon -40.7%
inactive: BT-549 breast 20.6% | MDA-MB-435 melanoma 41.7% | HCC-2998 colon 18.7%

Cc1cc(Nc2nc(N3CCN(C)CC3)nc3ccccc23)n[nH]1
inactive: T-47D breast 71.2% | BT-549 breast 76.2% | MDA-MB-435 melanoma 52.2% | SW-620 colon 69.2% | MCF7 breast 46.2% | HCT-116 colon 50.3% | HCC-2998 colon 87.6% | KM12 colon 19%

O=C(COc1cccc(/C=C2/Oc3ccccc3C2=O)c1)Nc1nccs1
active: KM12 colon 4.37%
inactive: T-47D breast 166% | BT-549 breast 87.9% | MDA-MB-435 melanoma 103% | SW-620 colon 97.2% | MCF7 breast 54.4% | HCT-116 colon 73.9% | HCC-2998 colon 105%

CC1CN(C(C)C)C(=S)N(c2ccccc2)C1=O (stereo unspecified)
inactive: T-47D breast 166% | BT-549 breast 101% | MDA-MB-435 melanoma 96.3% | SW-620 colon 108% | MCF7 breast 96.7% | HCT-116 colon 89.4% | HCC-2998 colon 101% | KM12 colon 109%

CCN(CC)CC(O)CNc1c2ccc([N+](=O)[O-])cc2nc2cc(OC)c(OC)cc12 (stereo unspecified)
active: T-47D breast -27.9% | BT-549 breast -69.8% | MDA-MB-435 melanoma -88.4% | SW-620 colon 4.13% | MCF7 breast -22.9% | HCT-116 colon -23.5% | HCC-2998 colon -68.2% | KM12 colon -37.5%

CS(=O)(CCCCN=C=S)=NC(=O)c1c(F)c(F)c(F)c(F)c1F (stereo unspecified)
inactive: T-47D breast 44.2% | BT-549 breast 97.1% | MDA-MB-435 melanoma 99.1% | SW-620 colon 74.5% | MCF7 breast 12.8% | HCT-116 colon 86.4% | HCC-2998 colon 94% | KM12 colon 54.2%

CN(C)c1ccc(/C=C\C2=[N+](C)c3ccccc3C2(C)C)cc1
inactive: SW-620 colon 10.3% | HCC-2998 colon 23.4%
active: T-47D breast 0.627% | BT-549 breast -4.12% | MDA-MB-435 melanoma 3.88% | MCF7 breast 3.95% | HCT-116 colon 7.97% | KM12 colon -21.1%

CCCCNP1(NCCCC)=NP(NCCCC)(NCCCC)=NP(NCCCC)(NCCCC)=NP(NCCCC)(NCCCC)=N1
active: T-47D breast -5.86% | MDA-MB-435 melanoma 6.7% | SW-620 colon 6.12% | MCF7 breast -7.14% | HCT-116 colon 0.711% | HCC-2998 colon -24.9% | KM12 colon -24.7%
inactive: BT-549 breast 45.4%

O=C1c2ccccc2-c2nccc3cc(Cl)nc1c23
active: T-47D breast -52.5% | MDA-MB-435 melanoma -73.7% | SW-620 colon -54% | MCF7 breast -59.5% | HCT-116 colon -91%
inactive: BT-549 breast 58.5% | HCC-2998 colon 101% | KM12 colon 25.7%

Clc1cccc(Nc2nc(Nc3cnc4ccccc4c3)c3[nH]cnc3n2)c1
inactive: T-47D breast 53.7% | BT-549 breast 73.7% | MDA-MB-435 melanoma 84.4% | SW-620 colon 98.1% | MCF7 breast 64.9% | HCT-116 colon 76.4% | HCC-2998 colon 100% | KM12 colon 92.8%

COc1cc(-c2cnc3nonc3n2)c(OC)c2c1OCO2
inactive: T-47D breast 85.4% | BT-549 breast 105% | MDA-MB-435 melanoma 111% | SW-620 colon 101% | MCF7 breast 81.3% | HCT-116 colon 99.1% | HCC-2998 colon 102% | KM12 colon 103%

COCCCN=C(N)c1ccc(NC(=O)c2ccc(C(=O)Nc3ccc(C(N)=NCCCOC)cc3)cc2)cc1
inactive: T-47D breast 108% | BT-549 breast 78.6% | MDA-MB-435 melanoma 88.4% | SW-620 colon 106% | MCF7 breast 109% | HCT-116 colon 79.7% | HCC-2998 colon 116% | KM12 colon 132%

COc1ccc2nc3cc(Cl)ccc3c(N3CCN(c4nccc(NCc5ccccc5)n4)CC3)c2c1
inactive: T-47D breast 41.8% | BT-549 breast 27.5% | MDA-MB-435 melanoma 73.9% | SW-620 colon 68% | MCF7 breast 24.6% | HCT-116 colon 25.8% | HCC-2998 colon 84.3% | KM12 colon 77%

CCN(CC)C12CCCCC1(C)C(C#N)(C#N)C(C#N)=C(N)O2 (stereo unspecified)
inactive: T-47D breast 98.8% | BT-549 breast 103% | MDA-MB-435 melanoma 96.8% | SW-620 colon 109% | MCF7 breast 105% | HCT-116 colon 100% | HCC-2998 colon 96.3% | KM12 colon 106%

CCCCCn1cnc2c(=S)nc[nH]c21
inactive: T-47D breast 90.8% | BT-549 breast 129% | MDA-MB-435 melanoma 105% | SW-620 colon 97.8% | MCF7 breast 98.4% | HCT-116 colon 106% | HCC-2998 colon 122% | KM12 colon 109%

CC(=O)OCC(=O)C1CCC=CC1OC(C)=O (stereo unspecified)
inactive: T-47D breast 87.8% | BT-549 breast 103% | MDA-MB-435 melanoma 98.3% | SW-620 colon 111% | MCF7 breast 105% | HCT-116 colon 100% | HCC-2998 colon 102% | KM12 colon 99.7%

N=S(=O)(NC(=O)c1ccc(Cl)cc1Cl)c1ccc(Br)s1 (stereo unspecified)
inactive: T-47D breast 103% | BT-549 breast 99.5% | MDA-MB-435 melanoma 96.2% | SW-620 colon 80.9% | MCF7 breast 91.5% | HCT-116 colon 80.6% | HCC-2998 colon 102% | KM12 colon 88.5%

CCOC(=O)Cc1cnn(C)c1NC(=O)c1ccc(Cl)cc1NC(C)=O
inactive: T-47D breast 103% | BT-549 breast 93.2% | MDA-MB-435 melanoma 99.4% | SW-620 colon 105% | MCF7 breast 106% | HCT-116 colon 101% | HCC-2998 colon 107% | KM12 colon 102%

COc1ccc(CN(c2ccc(C)cc2)C2OC(=O)c3ccccc32)cc1OC (stereo unspecified)
inactive: T-47D breast 95.2% | BT-549 breast 106% | MDA-MB-435 melanoma 100% | SW-620 colon 99.2% | MCF7 breast 92.5% | HCT-116 colon 105% | HCC-2998 colon 102% | KM12 colon 102%

COc1ccc(-n2c(C)nc3c(c(C)nn3-c3ccccc3)c2=O)cc1
active: BT-549 breast 9.9% | MDA-MB-435 melanoma 4.94% | HCT-116 colon 3.27%
inactive: T-47D breast 55.9% | SW-620 colon 23.1% | MCF7 breast 11.5% | HCC-2998 colon 16.6% | KM12 colon 11.3%

C=C1CCC2C3(C)COC(C)(C)OC3CCC2(C)C1C/C=C1/C(=O)OCC1OC(C)=O (stereo unspecified)
active: SW-620 colon -38.8% | HCT-116 colon -21.1%
inactive: T-47D breast 27.7% | BT-549 breast 52.9% | MDA-MB-435 melanoma 27.1% | MCF7 breast 16.5% | HCC-2998 colon 100% | KM12 colon 10.1%

COc1nc2c(cc1S(=O)(=O)c1ccccc1)CCc1c-2cnn1Cc1ccccc1
inactive: T-47D breast 16.3% | BT-549 breast 62.8% | MDA-MB-435 melanoma 58.9% | SW-620 colon 74.1% | MCF7 breast 15.4% | HCT-116 colon 32.5% | HCC-2998 colon 60.5% | KM12 colon 27.7%
